20 compounds from PubChem BioAssay AID493100 (Broad Institute, 2011) can be followed below.

Results with a measured potency or affinity are listed apart. Results filed as inconclusive are left out. Unmarked numbers belong to inactive results.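 Rule for the calls: active = decreasing signal in every run, fitted half-effect dose at most ten times the top valid dose; inconclusive = runs disagree, weak flat effect, or poor curve fit; inactive = every run inactive, signal rises included.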

This assay is described as follows: blockers of SFLLRN-triggered platelet ATP secretion – cell-based, human platelets, luminescence, dry powder, dose response (AID 493100). Particulars: SFLLRN-induced ATP dense granule secretion; series mostly up to 35 µM; activity change, negative = inhibition: at the top concentration.
Turning to `CC(=O)Nc1c(C#N)c(-c2ccccc2)c(C#N)c(=O)n1-c1ccc(C)cc1`, the “activity change, negative = inhibition” value was 2.86%.

On to `CCCC(=O)Nc1cccc(NC(=O)c2cccc(S(C)(=O)=O)c2)c1`, for which the “activity change, negative = inhibition” value is -7.48%.

Take `C/C(=N\NC(=O)C1CCCC1)c1ccc(Cl)cc1`: the “activity change, negative = inhibition” value is -1.57%.

On to `CCCCC(=O)Nc1cccc(NC(=O)c2ccccc2Br)c1`, for which the “activity change, negative = inhibition” value was -0.702%.

Regarding `CCCC(=O)Nc1cccc(NC(=O)c2ccccc2OC)c1`, the “activity change, negative = inhibition” value was -17.9%.

In the case of `CCCC(=O)Nc1cccc(NC(=O)c2cccc(Oc3ccccc3)c2)c1`, the “activity change, negative = inhibition” value was -0.033%.

With `O=Cc1ccc(NC(=O)C(F)(F)F)cc1`, the “activity change, negative = inhibition” value is -3.78%.

As to `O=C(Nc1cccc(NC(=O)c2ccccc2Br)c1)c1ccccc1`, the “activity change, negative = inhibition” value is -19.6%.

Consider `CCCC(=O)Nc1cccc(NC(=O)c2ccco2)c1`, for which the “activity change, negative = inhibition” value is -14.2%.

On to `CCCC(=O)Nc1cccc(NC(=O)c2ccc(C(F)(F)F)cc2)c1`, for which the “activity change, negative = inhibition” value was -9.62%.

`CC(=O)Nc1cccc(NC(=O)c2cccc(Cl)c2)c1`: the “activity change, negative = inhibition” value was -16.2%.

Regarding `CCCC(=O)Nc1cccc(NC(=O)c2ccc(C)cc2)c1`, the “activity change, negative = inhibition” value was -4.26%.

Regarding `CCCC(=O)Nc1cccc(NC(=O)c2ccc(S(C)(=O)=O)cc2)c1`, the “activity change, negative = inhibition” value was 0.039%.

With `CCCC(=O)Nc1cccc(NC(=O)c2cccnc2)c1`, the “activity change, negative = inhibition” value was -1.9%.

`CC(=O)c1ccc(NC(=O)C(F)(F)F)cc1`: the “activity change, negative = inhibition” value is 4.41%.

On to `CCCC(=O)Nc1cccc(NC(=O)c2cccc([N+](=O)[O-])c2)c1`, for which the “activity change, negative = inhibition” value is -9.94%.

Consider `CC(=O)Nc1cccc(NC(=O)c2ccccc2Cl)c1`, for which the “activity change, negative = inhibition” value was -10.5%.

Take `CC(=O)Nc1ccc(/C=N/NC(=O)CC2CCCCC2)cc1`: the “activity change, negative = inhibition” value was -15.4%.

Regarding `CCCC(=O)Nc1cccc(NC(=O)c2ccc(F)cc2)c1`, the “activity change, negative = inhibition” value is -5.49%.

With `CC(=O)N/N=C(\C)c1ccc(NC(=O)C2CC2)cc1`, the “activity change, negative = inhibition” value is -2.3%.
